Data on 100 molecules can be found in PubChem BioAssay AID1851 (National Center for Advancing Translational Sciences (NCATS), 2009).

“And” between values parts separate entries of the source, which are not always exact repeats. Equal values may be shown once. In all, about 16,000 compounds went through this assay and about 5,700 (36%) were called active. Not shown: some 24% with an inconclusive outcome. Calls follow the shape of the dose curve; as a rule, active = well fitted curve in the direction sought with a large enough effect; inconclusive = small, poorly fitted or top-dose-only effect, or effect the other way; inactive = no such curve, though single readings can be large or run the other way. The list shows a part of the results.
% is scaled to controls: 0 for no effect and ±100 for the full control effect.

This experiment deals with Cytochrome P450 1A2 (Homo sapiens) (UniProt P05177). Kind of experiment: Cytochrome panel assay with activity outcomes. The settings on record: recombinant CYP, pro-luciferin dealkylation, luminescence, p450-cyp1a2; series mostly up to 57.1 µM.
Chain of Cytochrome P450 1A2 (Homo sapiens) (P05177 whole entry, looked up): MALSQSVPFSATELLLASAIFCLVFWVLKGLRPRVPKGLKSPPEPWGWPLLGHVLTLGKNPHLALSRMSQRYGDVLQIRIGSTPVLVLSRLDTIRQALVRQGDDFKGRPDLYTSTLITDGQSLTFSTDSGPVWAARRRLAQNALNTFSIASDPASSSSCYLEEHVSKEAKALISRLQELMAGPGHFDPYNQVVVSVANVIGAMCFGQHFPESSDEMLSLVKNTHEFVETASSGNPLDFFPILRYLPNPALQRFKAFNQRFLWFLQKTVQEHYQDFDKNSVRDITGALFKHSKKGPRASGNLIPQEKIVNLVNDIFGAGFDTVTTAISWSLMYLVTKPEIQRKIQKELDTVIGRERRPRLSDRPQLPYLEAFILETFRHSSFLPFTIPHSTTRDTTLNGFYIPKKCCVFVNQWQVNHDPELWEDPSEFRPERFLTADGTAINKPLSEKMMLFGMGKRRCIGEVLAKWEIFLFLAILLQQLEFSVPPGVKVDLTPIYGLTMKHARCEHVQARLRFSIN
As usually defined, the AC50 is the midpoint of the concentration-response curve, whichever way the signal moves. With `C/C=C\C[C@H](C)[C@H](O)[C@H]1C(=O)N[C@@H](CC)C(=O)N(C)CC(=O)N(C)[C@@H](CC(C)C)C(=O)N[C@@H](C(C)C)C(=O)N(C)[C@@H](CC(C)C)C(=O)N[C@@H](C)C(=O)N[C@@H](C)C(=O)N(C)[C@@H](CC(C)C)C(=O)N(C)[C@@H](CC(C)C)C(=O)N(C)[C@@H](C(C)C)C(=O)N1C`, the AC50 entry was “inactive”. Take `N#Cc1c(-c2ccccc2)nc2n(c1=O)CCS2`: the AC50 is 3160 nM (active).

As to `CC(=O)N1CCC2(CC1)CN(c1ccccn1)C2`, the AC50 entry was “inactive”. Turning to `COC(=O)[C@@H]1[C@@H]2C[C@H]3c4[nH]c5ccccc5c4CCN3C[C@@H]2CC[C@@H]1OS(=O)(=O)O`, the activity, negative = inhibition is -10.3% [at 2.29 µM] (inactive).

For `O=C(CSCc1c(F)cccc1Cl)NCC1CCCO1` (stereo not given), the AC50 is 15800 nM (active). For `O=C(NCCCN1CCc2ccccc2C1)C1CCN(S(=O)(=O)N2CCCC2)CC1`, the AC50 result was “inactive”. `Cc1c(NC(=O)/C=C/C(=O)O)cccc1[N+](=O)[O-]`: the AC50 entry is “inactive”. Still for that read-out and setting: then `CN1C(C(=O)Nc2ccccn2)=C(O)c2sccc2S1(=O)=O`, with “inactive”. Take `CCc1cccc2nc3c(c([Si](C)(C)C)c12)Cn1c-3cccc1=O`: the AC50 was 2510 nM (active). The same measure, in the same setting: then `O=S(=O)(c1ccccc1)N1N=C(c2cccs2)CC1c1ccc(Br)cc1` (stereo not given), with “inactive”.

Turning to `Cn1c(=O)c(-c2ccc(Cl)cc2)nc2cnc(OCc3ccccc3)nc21`, the AC50 is 794 nM (active).

`CC(C)CN(CC(C)C)S(=O)(=O)N1CCC(C(=O)NCc2ccc(F)cc2)CC1`: the AC50 result is “inactive”. In the case of `Cn1c(=O)c(-c2ccccc2)nc2cnc(OCc3ccccc3)nc21`, the AC50 is 1580 nM (active). For `COC(=O)C(CCSC)NC(=O)c1cccc([N+](=O)[O-])c1` (stereo not given), the AC50 entry is “inactive”. Still for that read-out and setting: then `CCCCNC(=O)CSc1nc2ccccc2c(=O)n1CCNC(C)=O`, with “inactive”; and `COc1cccc(-c2nc(NCc3cccnc3)c3ccccc3n2)c1`, with 158 nM (active). Take `CC(C)NC[C@H](O)COc1cccc2ccccc12`: the AC50 is 200 nM (active). On the same count and under the same terms, then `CC(Sc1nc(-c2ccccc2)cc(C(F)(F)F)n1)C(=O)N1CCCCC1` (stereo not given), with 8910 nM (active); and `CCC(CC)C(=O)NCCN1CCN(C(=O)C(CC)CC)CC1`, with “inactive”. As for `CCN1C(=O)[C@H]2[C@H]3[C@H](O)[C@H](O)C/C(=N/O[C@@H]4O[C@H](COC(C)=O)[C@@H](OC(C)=O)[C@H](OC(C)=O)[C@H]4OC(C)=O)[C@@H]3CC[C@@H]2C1=O`, the activity, negative = inhibition was -2.53% [at 11.4 µM] (inactive).

Regarding `COc1ccc(O[C@H]2C=C[C@@H](c3ccccc3)O[C@H]2CO/N=C(/C)CCC(=O)OC[C@@H]2O[C@H](C#Cc3ccccc3)C=C[C@@H]2Oc2ccc(C)cc2)cc1`, the activity, negative = inhibition was -5.99% [at 11.4 µM] (inactive).

For the molecule `CN(C)CCCN1CCC2(CCC(C(C)(C)C)CC2)CC1`, the activity, negative = inhibition was -1.31% [at 11.4 µM] (inactive).

As to `O=[N+]([O-])c1ccc(C=Nc2ccc(Cl)cc2Cl)s1`, the AC50 was 2000 nM (active). `O=C(c1cc(-c2cccs2)on1)N1CCN(c2ccc(F)cc2)CC1`: the AC50 was 2820 nM (active).

`O=C(O)/C=C/C(=O)Nc1ccccc1-c1ccccc1`: the AC50 result is “inactive”.

As to `CC1(C)CC(=O)C([C@H]2C3=C(CC(C)(C)CC3=O)Oc3ccccc32)C(=O)C1`, the AC50 entry was “inactive”. For the molecule `CCNC(=O)CC1C(=O)N(c2ccc(F)cc2)C(=O)N1CCc1ccc(OC)cc1` (stereo not given), the AC50 entry is “inactive”. Take `Cc1cc(=O)oc(C)c1C(=O)NCCCN1CCN(c2ccc(F)cc2)CC1`: the AC50 result is “inactive”. Consider `CCOC(=O)Cc1c(C)nc2c(C#N)c[nH]n2c1=O`, for which the AC50 result was “inactive”. `CCCCc1nc(SCC(=O)Nc2ncccn2)n[nH]1`: the AC50 entry is “inactive”.

Turning to `CN(C)CC[C@@H](c1ccccc1)c1ccccn1`, the AC50 entry is “inactive”. Same read-out and setting: then `COc1cccc2c1OC1(C)CC2/C(=C(\C)O)C(=O)N1` (stereo not given), with “inactive”; and `CN(C)S(=O)(=O)Oc1cccc(C(=O)Nc2ccccc2Cl)c1`, with 2000 nM (active); and `N#Cc1cccc(-c2ccc3ncnc(N4CCNCC4)c3c2)c1`, with 631 nM (active).

As for `CN(C)c1ncc2nc(-c3cccs3)c(=O)n(-c3ccccc3)c2n1`, the AC50 is 31600 nM (active). On to `COc1ccc(-n2c(=O)c(-c3cccs3)nc3cnc(OC)nc32)cc1`, for which the AC50 was 5010 nM (active). For the molecule `C/C(=N\NC(=S)Nc1ccc(F)cc1)C1CC1`, the half-maximal activity concentration (AC50) was 1780 nM (active). In the case of `C/C(=N\N=C1\NC(=O)CC(C(=O)O)S1)c1cccs1` (stereo not given), the AC50 result is “inactive”. For the molecule `O=C1NC(c2ccccc2)=NC1(NS(=O)(=O)c1ccccc1)C(F)(F)F` (stereo not given), the AC50 result is “inactive”. On the same count and under the same terms, the result for `CCOC(=O)c1c(-c2ccccc2)csc1NC(=O)c1cccc(N2C(=O)CCC2=O)c1` reads 8910 nM (active). On to `c1ccc(SCc2nc3ccccc3[nH]2)cc1`, for which the AC50 was 11200 nM (active). For `C[N+](C)(C)CCCCCC[N+](C)(C)C`, the AC50 entry is “inactive”. For the molecule `COC(=O)[C@H](C)NC(=O)[C@@H](C)CO`, the activity, negative = inhibition was -7.75% [at 11.4 µM] (inactive). Turning to `CCOC(=O)CSc1cc(=O)n(C)c2cc(Cl)ccc12`, the AC50 was 1260 nM (active). Turning to `N=C(N)c1ccc(N)cc1`, the AC50 result was “inactive”. As to `CO/N=C\[C@@H](OC)[C@H](C)/C=C\CC(=O)OC`, the activity, negative = inhibition was -3.46% [at 11.4 µM] (inactive). As to `CC(=O)Nc1ccc2c(c1)C(=Nc1ccc(C(=O)O)cc1)c1ccccc1-2`, the AC50 was 316 nM (active). Turning to `COCCNc1ncnc2ccc(-c3ccc(C(=O)N(C)C)cc3)cc12`, the AC50 entry was “inactive”.

As for `CCC(c1nnnn1CCOC)N1CCN(C(=O)c2ccco2)CC1` (stereo not given), the AC50 entry is “inactive”.

As to `CCn1c(CC(=O)Nc2ccc(C)cc2)nnc1SCC(=O)NCCc1ccccc1`, the AC50 result was “inactive”. With `COc1ccc(C(=O)N2CCC3(CCCN(Cc4cc(C(F)(F)F)cc(C(F)(F)F)c4)C3)CC2)cc1`, the AC50 entry was “inactive”. Regarding `CC(=O)n1nc(-c2ccco2)nc1N`, the half-maximal activity concentration (AC50) is 10000 nM (active). As to `C[C@H]1CC[C@H]2C(=O)N[C@H](Cc3ccccc3)C(=O)N2[C@@H]1c1ccccc1`, the activity, negative = inhibition is -2.57% [at 11.4 µM] (inactive).

Regarding `Cc1cccc(N(NC(=O)C(C)(C)O)C(=O)c2ccccc2)c1`, the AC50 entry was “inactive”.

`Cc1cccc(-n2nc([N+](=O)[O-])c(=NCc3cccnc3)n2O)c1`: the AC50 was 2000 nM (active). With `CON/C=C(\C=Nc1ccccc1)c1ncc(C(F)(F)F)cc1Cl`, the AC50 is 2240 nM (active). On the same count and under the same terms, then `CC(Oc1ccccc1)c1ccnn1S(=O)(=O)c1ccccc1` (stereo not given), with 25100 nM (active); and `N#Cc1cccc(NC(=O)N2CCC3(CC2)CCN(C(=O)c2cccc(F)c2)CC3)c1`, with “inactive”.

Turning to `COc1ccc(Oc2ncc3nc(-c4cccs4)c(=O)n(-c4ccccc4)c3n2)cc1`, the concentration at half-maximal activity (AC50) was 3160 nM (active). As to `CC(C)CC(=O)Nc1ccccc1-c1nnn(CC(=O)N2CCc3ccccc3C2)n1`, the AC50 result was “inactive”. Still for that read-out and setting: then `O=C(CSc1nccn1-c1ccccc1)c1ccc(Cl)cc1`, with 891 nM (active); and `CCc1cccc2c(C=C(C#N)C#N)cn(CC(=O)N3CCCCC3)c12`, with “inactive”; and `CN1CCN(CCCNC(=O)C2CCN(c3nnc(-n4cccc4)s3)CC2)CC1`, with “inactive”.

On to `CSc1nc2ccccc2cc1/C=C(\C#N)c1cccc(Cl)c1`, for which the AC50 is 2000 nM (active). Same read-out and setting: then `CSc1nc2ccccc2cc1/C=C(\C#N)c1ccccc1`, with 2820 nM (active). Turning to `Oc1cc2c(c(Cl)c1O)CCNC[C@H]2c1ccccc1`, the AC50 entry was “inactive”. On to `C=CCN1C(=NC(=O)CC)SC2CS(=O)(=O)CC21` (stereo not given), for which the AC50 entry is “inactive”. As to `O=c1[nH]c2ccccc2c2ccccc12`, the AC50 is 251 nM (active). Regarding `C=C(NC(=O)C(=C)NC(=O)c1csc(C2=N[C@@H]3c4csc(n4)[C@@H]4NC(=O)c5csc(n5)[C@@H]([C@](C)(O)[C@H](C)O)NC(=O)[C@@H]5CSC(=N5)/C(=C/C)NC(=O)[C@@H]([C@H](C)O)NC(=O)c5csc(n5)[C@]3(CC2)NC(=O)[C@@H](C)NC(=O)C(=C)NC(=O)[C@@H](C)NC(=O)[C@@H]([C@@H](C)CC)N[C@H]2C=Cc3c([C@H](C)O)cc(nc3[C@@H]2O)C(=O)O[C@H]4C)n1)C(N)=O`, the AC50 result was “inactive”. For `C#CCCCC(=S)Nc1ccccc1`, the AC50 was 12600 nM (active). With `Cc1ccc(Nc2ccc(-n3ccnc3)nn2)cc1C`, the AC50 was 158 nM (active).

As to `CSc1nc2ccccc2cc1/C=C(\C#N)c1ccc(Cl)cc1Cl`, the AC50 was 1780 nM (active).

Regarding `CN1CCCC2(CCN(C(=O)c3cccn3C)CC2)C1`, the AC50 entry was “inactive”. On to `CCOC(=O)Cc1csc(NC(=O)c2ccc(Cl)nc2)n1`, for which the AC50 was 10000 nM (active). Consider `C=CCn1c(C)cc(C(=O)CN2C(=O)c3ccccc3C2=O)c1C`, for which the AC50 entry is “inactive”. As to `CCCOc1ccc(/C=C/C(=O)Nc2ccc([N+](=O)[O-])cc2C)cc1OC`, the AC50 result is “inactive”. As to `OC[C@@H](O)COc1cccc2ccccc12`, the AC50 was 631 nM (active). `N#Cc1c(-c2ccccc2)cc(-c2ccccc2)nc1SCc1nnc(-c2ccccc2)o1`: the AC50 entry is “inactive”.

Take `C/C(CCN1CCCc2nc(C)c(C)cc21)=N\O[C@@H](C)c1cn([C@H](CO)Cc2ccccc2)nn1`: the activity, negative = inhibition is -5.46% [at 11.4 µM] (inactive) and -2.73% [at 11.4 µM] (inactive). Still for that read-out and setting: the result for `COc1ccc(O[C@H]2C=C[C@@H](c3ccccc3)O[C@H]2COC(=O)CC/C(C)=N\O[C@@H](C)c2cn([C@H]3COC[C@H]3O)nn2)cc1` reads -4.14% [at 11.4 µM] (inactive).

As for `CC1=NN(c2ccccc2)C(=O)/C1=C\c1c(C)[nH]n(-c2ccccc2)c1=O`, the AC50 entry is “inactive”. On the same count and under the same terms, the result for `CCCN1C(=O)/C(=C/c2ccc(C)s2)SC1=Nc1ccc(OC)cc1` reads 11200 nM (active); that for `Cc1c(NC(=O)C23CC4CC(CC(C)(C4)C2)C3)c(=O)n(-c2ccccc2)n1C`, “inactive”; that for `Cc1ccccc1C(=O)N1CCN(c2ccc([N+](=O)[O-])c(N3CCOCC3)c2)CC1`, “inactive”. `CC(NC(=O)CN1CCCC1)C12CC3CC(CC(C3)C1)C2` (stereo not given): the AC50 entry is “inactive”. Same read-out and setting: then `CC1(C)Cc2c(ccc3ccccc23)C(=O)N1`, with 3550 nM (active); and `Cc1ccc(S(=O)(=O)CC(O)CN2CCCC2=O)cc1` (stereo not given), with “inactive”. Take `Cc1ccc(S(=O)(=O)n2c3ccccc3c3nnc(C(=O)c4ccccc4)nc32)cc1`: the activity, negative = inhibition is -2.9% [at 11.4 µM] (inactive). In the case of `c1ccc2c(Nc3ccncc3)nc(-c3ccoc3)nc2c1`, the AC50 was 158 nM (active). For `COc1ccc(C(=O)N2CCC3(CCN(Cc4ccncc4)CC3)CC2)cc1`, the AC50 result was “inactive”. Consider `CCCCC(=O)Nc1nnc(SCC(=O)NC2CCCC2)s1`, for which the AC50 entry is “inactive”. As for `CCN(CC)c1ccc2c(Cl)cc(=O)oc2c1`, the AC50 was 891 nM (active). Still for that read-out and setting: the result for `Cn1cccc1C(=O)N1CCC2(CCCN(Cc3ccccc3)C2)CC1` reads “inactive”; that for `COc1ccc(-c2nnc(-c3ccc(OCC(C)C)cc3)o2)cc1`, “inactive”.

Turning to `CCOC(=O)c1c(-c2ccc(C)cc2)csc1NC(=O)C1CC=CCC1C(=O)O` (stereo not given), the AC50 is 12600 nM (active). Take `COc1ncc2nc(-c3cccs3)c(=O)n(-c3ccccc3)c2n1`: the AC50 is 2000 nM (active). Regarding `COc1ccc(CONS(=O)(=O)c2ccc(NC(C)=O)cc2)cc1Cl`, the AC50 was 14100 nM (active). The same measure, in the same setting: the result for `O=C(CSc1nc2ccccc2c(=O)n1NC(=O)Cc1ccccc1)NCc1ccccc1Cl` reads 15800 nM (active); that for `COc1ccc(C2C3=C(CC(C)(C)CC3=O)Oc3ncn(CC(C)C)c(=N)c32)cc1` (stereo not given), “inactive”. For the molecule `CSc1nc2ccccc2cc1/C=C(\C#N)c1cccc(C)c1`, the AC50 is 3550 nM (active).
